Assay outcomes deposited in PubChem by National Center for Advancing Translational Sciences (NCATS).
Most compounds without a hit are left out; they make up all but 2.2% or so of the library.
aSyn rescue – rescues yeast growth from alpha-synuclein toxicity; Potency, µM (titrated, usually from 46.1 µM), for inactives: at the top dose growth rescue (activation), most hits filed as activators; actives 0.14% (n = 370,000); Yeast expressing alpha-synuclein, growth rescue, BacTiter-Glo, 24 h; further: % of control where 0% means no effect; nearly all actives have a fitted effect of over 65% in size
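Readout is rescue of growth in alpha-synuclein-expressing yeast, so inhibitors of toxicity appear as activators. Growth after 24 hr at 30 deg C in galactose medium is quantified by luminescence.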
TDP43 rescue – TDP-43 toxicity inhibition in yeast | TDP-43 expressing yeast growth rescue, BacTiter-Glo, 24 h | AID 652104 | Potency, µM (titrated, usually from 46.1 µM), for inactives: top-dose growth rescue (activation), most hits filed as activators | actives 1.8% (n = 410,000); further: % of control where 0% means no effect; nearly all actives have a fitted effect of over 50% in size
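Yeast expressing TDP-43 (pregrown in raffinose, seeded at OD600=0.02 in galactose medium) exposed to compounds 24 hr at 30 deg C. Growth read by BacTiter-Glo luminescence; rescue of toxicity appears as increased signal.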
FUS suppressor – suppressors of FUS proteinopathy in yeast. S. cerevisiae FUS-expressing, growth rescue, OD600, 24 h. AID 1347120. Potency, µM (doses to about 76.6 µM), hits mostly activators. actives 0.24% (n = 390,000);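 further: plate controls were DMSO vehicle for no effect and reference control for full effect; nearly all actives have a fitted effect of over 55% in size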
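Absorbance at 600 nm, taken 24hr after compound addition, measured rescue of FUS-yeast growth at 30C. Induction used 2% galactose with seeding at OD 0.005. Controls: CP55940 from 92uM final, DMSO only.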
Abeta yeast res – A-beta toxicity reversal in yeast; yeast expressing A-beta42, growth rescue, OD600, 48 h; response scale: 0% DMSO, 100% iron-clioquinol control; Potency, µM (highest dose often 46.1 µM), hits mostly activators; actives 0.063% (n = 410,000); AID 1347071; further: nearly all actives have a fitted effect of over 55% in size
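Growth rescue measured by 600 nm absorbance after 48 h yeast culture at 30 C with compound. Values normalized between DMSO and an equimolar ferric chloride plus clioquinol control.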
Mito fusion act – inhibitors of mitochondrial division or activators of mitochondrial fusion. S. cerevisiae fusion-defective mutant growth rescue, CellTiterGlo 48 h. Potency, µM (doses to about 46.1 µM), for the others: at the top dose growth rescue (activation), hits mostly activators. actives 0.23% (n = 320,000). AID 485298; further: % of control where 0% means no effect; nearly all actives have a fitted effect of over 45% in size
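Compounds are tested for their ability to restore growth of mitochondrial fusion-defective yeast strains at non-permissive 37C in YPEG medium over 48 hours. Viability is quantified by luciferase luminescence.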
* marks the source's active call; other numbers are inactive results; i = inactive; ? = inconclusive; . = no result given; ! = not active in a repeat; [ ] = dose if it differs, or a comment. The call rests on the fitted dose curve; in most records, active means well fitted curve in the direction sought with a large enough effect; inconclusive means small, poorly fitted or top-dose-only effect, or another doubt; inactive means no such curve, though single readings can be large; an effect the other way counts as inactive or inconclusive. Potency means the concentration at half of the fitted maximal effect.

SMILES	aSyn rescue	TDP43 rescue	FUS suppressor	Abeta yeast res	Mito fusion act
COc1ccc(S(=O)(=O)NCC(c2ccco2)S(=O)(=O)c2ccc(C)cc2)cc1F (stereo not given)	.	?	i	i	.
CC(=O)c1cccc(Nc2nc(-c3sc(C)nc3C)cs2)c1	-6%	11µM*	i	i	6%
CC1CCN(c2nn3c(=O)c(C(=O)NCc4ccc(Cl)cc4)cnc3s2)CC1	.	8%	i	i	.
CCOC(=O)C1=C(COC(=O)c2sccc2C)NC(=O)NC1C (stereo not given)	0%	3%	i	i	3%
CC(C)(C)C(=O)NC(=S)Nc1ccc(Cl)c(C(=O)O)c1	13%	-12%[1.82 µM]	i	i	9%
Cc1cccc(CC(=O)NC2CC(=O)N(c3ccccc3)C2)c1 (stereo not given)	.	0%	i	i	.
CCCCN(C)C(=O)c1cc2cc3ccc(OC)cc3nc2s1	-25%	18µM*	i	i	-3%
CCCCN(C)CCNC(=O)CCNC(=O)Cn1ccc2ccccc2c1=O	2%	5%	i	i	18µM*
CCCCCCCCN1C(=O)[C@H](CC(=O)NCc2ccc(OC)c(OC)c2)C[C@@]2(C(=O)OC)CCCCC=C12	17%	20µM*	?	i	.
COc1ccccc1-c1nn2c(-c3cc(C)[nH]n3)nnc2s1	-9%	.	.	.	.
O=C(Nc1ccc2c(c1)OCO2)c1csc([C@@H]2O[C@H](CO)[C@H](O)[C@H](O)[C@H]2O)n1	-1%	20%	i	i	.
Cc1cccc2sc(N(Cc3cccnc3)C(=O)CCc3ccccc3)nc12	.	?	?	i	.
O=c1cc2c(nn1Cc1ccccc1Cl)-c1ccccc1CC2	9%	24%	i	i	20µM*
Clc1ccc(Cn2c(/C=C/c3ccco3)nc3ccccc32)cc1	5%	-3%	i	i	?
CC(C)c1ccc(Nc2ncnc3c2nc2n3CCCC2)cc1	.	14µM*	i	i	.
CCOC(=O)[C@H]1[C@H]2COc3ccc(Br)cc3[C@@H]2N2C(=O)c3cc(F)c(F)cc3NC(=O)[C@@]12C	1%	29%	28µM*	i	-25%
O=C(OCc1cn([C@H]2CN(C(=O)C3CCCCC3)[C@@H](c3ccc(Cl)cc3)C[C@@H]2O)nn1)c1ccccc1	0%	23%	?	i	.
COC(=O)c1ccc2c(C)c(C(C)(C)O)[nH]c2c1	8%	15%	i	i	5%
CCC(=O)Nc1nc2ccccc2n1CCN1CCOCC1	3%	-1%	i	i	-3%
COc1ccc([C@H]2/C=C\CN(C(=O)c3ccc(C)cc3)[C@@H](C)C(=O)N2Cc2ccc(F)cc2)cc1	1%	8%	i	i	.
Nc1cc(-c2ccc(Br)cc2)nn1Cc1ccccc1	-1%	20µM*	i	?	11%
COc1cccc(C(O)c2nc(-c3ccncc3)cs2)c1 (stereo not given)	-5%	25%	i	i	.
CCCCC(=O)NNC(=S)NC(=O)c1ccc(C)cc1	3.5µM*	-75%	i	i	-21%
CCCNC(=O)C1(C)CCCN(C(=O)c2ccccc2OC)C1 (stereo not given)	-1%	17%	i	i	.
COc1ccc(Cl)cc1NC(=S)NCCSc1ccc(C)cc1	-6%	22µM*	.	i	5%
SMILES	aSyn rescue	TDP43 rescue	FUS suppressor	Abeta yeast res	Mito fusion act
C/C(=N\NC(=O)COc1ccccc1-c1ccccc1)c1ccccn1	18µM*	?	i	i	?
COc1ccccc1-c1c(C)nn2c(C(F)(F)F)cc(-c3ccccc3)nc12	.	7%	i	i	.
CCN(CC)CCNC(Cc1ccccc1)c1cccc(OC)c1 (stereo not given)	-6%	-18%	.	i	.
Nc1nonc1C(=O)NCCNC(=O)c1ccc(Cl)c(Cl)c1	2%	6%	i	i	-11%
COc1cc(F)ccc1-c1csc(C(O)c2ccccc2)n1 (stereo not given)	21%	35µM*	?	i	.
Cc1ccc(C)n1NC(=O)c1ccccc1	-2%	-2%	20µM*	i	2%
O=c1c2ccccc2nc(/C=C/c2ccc(Br)cc2)n1CCO	-10%	5%	i	i	.
COc1ccc(-n2c(=S)[nH]c3ccccc32)cc1	5%	?	?	i	1%
COc1ccc(/C=C/C(=O)OCC(=O)NC2CCCC2)cc1OC	3%	19%	i	i	.
Cc1ccc(C(=O)Nc2nc(C(C)(C)C)cs2)s1	-38%	14µM*	i	i	11%
COc1ccc(Oc2nc(C)nc3c2oc2ccccc23)cc1	10%	16µM*	i	i	2%
Cc1cc(C)c2oc(-c3cccc(N)c3)nc2c1	7%	11µM*	i	i	-25%
COc1ccccc1NC(=O)c1nc(S(=O)(=O)Cc2ccccc2)ncc1Cl	4%	-9%	i	i	-15%
O=C(Nc1ccc(Br)c(C(F)(F)F)c1)c1ccc(C(F)(F)F)cc1	-47%	-92%	i	i	-26%
CC(=O)c1ccc(N2CCN(C(=O)c3ccc4c(Cl)c5c(nc4c3)CCCC5)CC2)cc1	.	.	.	.	2%
COc1ccc(CNC(=O)C(c2ccc(C)cc2)N(Cc2cccs2)C(=O)c2ccc3c(c2)OCCO3)cc1 (stereo not given)	-6%	-23%	5µM*	i	3%
Cc1ccc2nc(NNC(=O)c3ccc(S(=O)(=O)N4CCc5ccccc5C4)cc3)sc2c1	?	8.9µM*	?	i	-1%
O=C1COc2ccccc2N1Cc1ccccc1Cl	15%	22µM*	i	i	18%
CCOC(=O)N1CCN(S(=O)(=O)c2ccc(OC)c3ccccc23)CC1	0%	13µM*	i	?	-5%
Cc1cc(C(F)(F)F)n(-c2nc(C(=O)Nc3cccnc3)cs2)n1	9%	22µM*	i	i	10%
COc1ccc2nc(N3CCCCC3)c(C#N)cc2c1	4%	13µM*	i	i	4%
CNC(=S)N/N=C(\C)c1ccc(Cl)s1	-9%	14µM*	i	?	-6%
O=C(CCNS(=O)(=O)c1ccc(Br)cc1)NC1CCCCC1	6%	0%[0.397 µM]	?	i	6%
O=S(=O)(c1ccc2[nH]ccc2c1)N1CCCCCC1	4%	?	i	i	8%
O=C(NNC(=O)c1ccccc1F)c1ccc(-c2ccccc2Cl)o1	0%	22µM*	i	i	.
O=C(c1sc2cc(F)ccc2c1Cl)N1CCN(c2ccccc2)CC1	0%	18µM*	i	i	28%
